# Rows were chosen to be rich in hits. Some 0.44% of all compounds tested hit in one or more screens of this group.
# EPAC1 antag = qHTS for Antagonist of cAMP-regulated guanine nucleotide exchange factor 3 (EPAC1): primary screen | Rap guanine nucleotide exchange factor 3 (Homo sapiens), O95398 | EPAC1 GEF assay, Rap1b-BODIPY-GDP exchange fluorescence | Potency, µM (highest dose often 115 µM), for the others: at the top dose activity change, negative = inhibition, hits mostly inhibitors | 360,000 tested, 0.14% active | AID 720709, 2013;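 note: plate controls were vehicle for no effect and positive control for full effect; nearly all actives have a fitted effect of over 50% in size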
# EPAC2 agonist = qHTS for Agonist of cAMP-regulated guanine nucleotide exchange factor 4 (EPAC2): primary screen. Potency, µM (doses to about 154 µM), for the others: top-dose activation, usual class: activators. AID 720711, 2013. 360,000 tested, 0.079% active. Rap guanine nucleotide exchange factor 4 (Homo sapiens), Q8WZA2. EPAC2 activation, biochemical qHTS; response scale: 100% = 6.5 mM cAMP response; note: nearly all actives have a fitted effect of over 50% in size
# Target sequence (Q8WZA2 whole entry, looked up): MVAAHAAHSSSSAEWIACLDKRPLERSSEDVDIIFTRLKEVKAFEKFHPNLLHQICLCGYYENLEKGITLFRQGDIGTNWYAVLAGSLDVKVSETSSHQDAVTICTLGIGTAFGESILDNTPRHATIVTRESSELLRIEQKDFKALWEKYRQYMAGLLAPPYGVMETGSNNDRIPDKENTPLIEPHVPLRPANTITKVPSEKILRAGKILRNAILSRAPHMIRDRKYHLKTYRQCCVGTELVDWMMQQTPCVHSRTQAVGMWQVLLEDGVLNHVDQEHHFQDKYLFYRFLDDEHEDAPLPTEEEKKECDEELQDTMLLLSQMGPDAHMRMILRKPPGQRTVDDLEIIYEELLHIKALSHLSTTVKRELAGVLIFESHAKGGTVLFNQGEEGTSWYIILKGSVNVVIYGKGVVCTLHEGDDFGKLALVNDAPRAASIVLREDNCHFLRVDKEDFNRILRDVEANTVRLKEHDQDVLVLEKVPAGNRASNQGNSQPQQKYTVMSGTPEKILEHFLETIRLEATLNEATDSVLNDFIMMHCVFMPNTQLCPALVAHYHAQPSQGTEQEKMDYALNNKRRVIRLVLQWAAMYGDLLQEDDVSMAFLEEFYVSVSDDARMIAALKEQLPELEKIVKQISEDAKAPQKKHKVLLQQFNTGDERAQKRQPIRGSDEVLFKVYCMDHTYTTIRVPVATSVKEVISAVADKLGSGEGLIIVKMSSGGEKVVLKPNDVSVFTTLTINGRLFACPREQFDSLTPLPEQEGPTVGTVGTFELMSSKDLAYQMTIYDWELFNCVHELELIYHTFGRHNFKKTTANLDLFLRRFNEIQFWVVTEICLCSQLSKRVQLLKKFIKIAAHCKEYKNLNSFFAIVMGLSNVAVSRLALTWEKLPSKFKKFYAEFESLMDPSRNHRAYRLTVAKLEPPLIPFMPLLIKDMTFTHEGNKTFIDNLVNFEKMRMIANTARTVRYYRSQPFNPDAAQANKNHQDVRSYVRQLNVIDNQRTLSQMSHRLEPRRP
#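 Each well held 100 nM EPAC2, 250 nM RAP1B-BODIPY-GDP and 50 uM GDP. Fluorescence, read at 5-min intervals to 30 min, was referenced to a 6.5 mM cAMP positive control.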
# USP1 inh = Inhibitors of USP1/UAF1: Primary Screen | recombinant USP1/UAF1, Ub-Rhodamine cleavage fluorescence | Potency, µM (doses to about 57.1 µM), without a hit: at the top dose activity change, negative = inhibition, most hits filed as inhibitors | 390,000 tested, 0.23% active; note: % is set by controls: 0 for no effect and ±100 for the full control effect; nearly all actives have a fitted effect of over 60% in size
#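 High-throughput fluorogenic screen: 1nM USP1/UAF1 complex, Ub-Rho substrate 150nM final, 50mM HEPES pH 7.8 with 0.5mM EDTA, 0.1 mg/ml BSA, 1mM TCEP and 0.01% Tween-20.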
# USP2a block = qHTS Assay for Inhibitors of Ubiquitin-specific Protease USP2a Using CHOP2 as the Reporter; Ubiquitin carboxyl-terminal hydrolase 2 (Homo sapiens), O75604; USP2 core, Ub-CHOP2 coupled fluorogenic reporter, 485/531; Potency, µM (series often up to 38.3 µM), without a hit: at the top dose activity change, negative = inhibition, most hits filed as inhibitors; 330,000 tested, 0.01% active;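 note: plate controls were DMSO wells for no effect and full inhibition by NEM control for full effect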
#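 USP2 core (10nM final) preincubated 30min RT with compound in 20mM Tris-HCl pH 8.0, 2mM CaCl2, 2mM beta-mercaptoethanol, 0.05% CHAPS; 25nM Ub-CHOP2 plus 25nM reporter substrate added, fluorescence (Ex485/Em531) read after 60min.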
# EPAC2 antag = qHTS for Antagonist of cAMP-regulated guanine nucleotide exchange factor 2 (EPAC2): primary screen; Rap guanine nucleotide exchange factor 4 (Homo sapiens), Q8WZA2; EPAC2 GEF exchange of Rap1B-BODIPY-GDP, fluorescence; Potency, µM (doses to about 114 µM), for the others: top-dose activity, negative = inhibition, hits mostly inhibitors; 360,000 tested, 0.18% active; note: % is set by controls: 0 for no effect and ±100 for the full control effect; nearly all actives have a fitted effect of over 45% in size
# EPAC1 ag = qHTS for Agonist of cAMP-regulated guanine nucleotide exchange factor 3 (EPAC1): primary screen | 360,000 tested, 0.073% active | EPAC1 agonist qHTS, biochemical assay; response scale: 100% = response to 6.5 mM cAMP | Potency, µM (top dose mostly 154 µM), inactives show at the top dose activation, usual class: activators | Rap guanine nucleotide exchange factor 3 (Homo sapiens), O95398 | AID 720707, 2013; note: nearly all actives have a fitted effect of over 60% in size
#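 Normalized to 6.5 mM cAMP, activity reflects EPAC1-catalysed release of BODIPY-GDP from Rap1B, followed kinetically over 30 min at 480 nm excitation, 540 nm emission. Reaction contained 100 nM EPAC1, 250 nM Rap1B-BODIPY-GDP, 50 uM GDP.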
# An asterisk follows results filed as active; ? = inconclusive; . = no result shown; [ ] = another dose, or the depositor's remark. Calls come from the whole dose curve; as a rule, active = well fitted curve in the direction sought with a large enough effect; inconclusive = small, poorly fitted or top-dose-only effect, or another doubt; inactive = no such curve, though single readings can be large; an effect the other way counts as inactive or inconclusive. Potency is the fitted concentration of half-maximal effect.
SMILES,EPAC1 antag,EPAC2 agonist,USP1 inh,USP2a block,EPAC2 antag,EPAC1 ag
CC(C)Cc1csc(NC(=O)c2ccc(Cl)cc2)c1C(=O)O,18µM*,-4%,-10%,3%,-1%,-11%
COc1ccccc1C(=O)NNC(=O)CCCN1C(=O)/C(=C/c2cccs2)SC1=S,7%,100µM*,-29%,1%,15%,2%
CNc1snc(C)c1C(=O)OCC(=O)Nc1ccc(C)cc1F,-8%,-8%,-23%,0%,-3%,56µM*
COc1cc2c3nnc(-c4ccc(F)cc4)c-3cn(Cc3cccc(C)c3)c2cc1OC,-5%,?,32µM*,3%,-3%,0%
COc1cc(OC)c(-c2cc(C(=O)O)ccc2OC)c(OC)c1,89µM*,-6%,-6%,1%,0%,-16%
C[C@@H]1CN([C@H](C)CO)S(=O)(=O)c2ccc(Br)cc2O[C@@H]1CN(C)Cc1ccc(-c2ccccc2)cc1,-3%,8%,25µM*,.,0%,-10%
COc1ccc(-c2c(C#N)c(N)nc3sc(C(=O)c4ccccc4)c(N)c23)cc1,-14%,8%,-19%,3%,8%,0%
CCOC(=O)c1c2c(n(-c3ccc(OC)cc3)c1C)C(=O)C(=O)c1ccccc1-2,56µM*,22%,1.8µM*,.,?,8%
Cn1cc(C2=C(c3ccc(Cl)cc3Cl)C(=O)NC2=O)c2ccccc21,?,100µM*,-16%,4%,15%,-47%
CCOC(=O)c1ccc(/C=C2/C=C(c3ccccc3)N(c3ccc(Cl)c(C(=O)O)c3)C2=O)cc1,?,8%,25µM*,5%,?,19%
O=C(O)c1cccc(-c2ccc(/C=N/Nc3ccc([N+](=O)[O-])cc3)o2)c1,?,-8%,?,2%,-14%,-6%
COc1ccc(N2CCN(C(=O)CSc3nc(-c4ccc(C(C)C)cc4)no3)CC2)cc1,.,.,10%,.,.,.
CCCCc1c(-c2ccccc2F)ncn1CCc1ccccc1OC,-15%,16%,.,.,42µM*,-7%
COc1cccc(-c2ccc3ncnc(N(C)Cc4ccco4)c3c2)c1,-12%,11%,.,-3%,32µM*,5%
CC(=O)c1ccc2c3c(cccc13)CC2,2%,0%,-20%,-1%,8%,-1%
COc1ccc(-n2c(O)c(/C=N/NS(=O)(=O)c3ccc(C)c([N+](=O)[O-])c3)c3ccccc3c2=O)cc1OC,25%,13%,25µM*,2%,-27%[57.1 µM],0%
COc1cc(CCNC2=CC(=O)c3ncccc3C2=O)ccc1O,-5%,-4%,18µM*,.,-5%,-2%
O=C(O)c1ccccc1-c1c2cc(I)c(=O)c(I)c-2oc2c(I)c(O)c(I)cc12,129%,100µM*,22µM*,.,169%,28µM*
O=C(Nc1nc2ccc(Cl)cc2s1)C1CCCO1 (stereo not given),5%,7.9µM*,-24%,0%,-4%,-6%
CCOC(=O)c1c(CSc2ccccc2)n(C)c2cc(Br)c(OC)c(O)c12,4%,8%,-24%,-1%,-6%,11%
Nc1ncnc2c1C(c1ccccc1)c1c(ccc3ccccc13)O2 (stereo not given),-18%,6%,.,-12%,13µM*,-3%
CN=c1sc(C(=O)Nc2ccccc2)c(C)n1C,-2%,-3%,-18%,1%,12%,-10%
C#CCOCCOCCOCCNc1nc(N2CCN(C(=O)CCCCCCCCCCNC(=O)[C@H](CO)n3cc(CCCSC)nn3)CC2)nc(N2CCN(C(=O)CCCCCCCCCCNC(=O)[C@H](CCCN=C(N)N)n3cc(C[C@@H](C)CC)nn3)CC2)n1,56µM*,-19%,?,?,?,-30%
Cc1nc(-c2ccc(S(=O)(=O)N3CCN(c4cccc(C(F)(F)F)c4)CC3)cc2)co1,.,.,-24%,.,.,.
Cc1ccc([C@@H]2CC=C(C(=O)O)[C@H](c3ccc(C(C)(C)C)cc3)N2S(=O)(=O)c2ccc(C)cc2)cc1,28µM*,-14%,?,?,?,-24%
SMILES,EPAC1 antag,EPAC2 agonist,USP1 inh,USP2a block,EPAC2 antag,EPAC1 ag
CC1CCc2c(sc3nnn(CC(=O)Nc4c(C(C)C)cccc4C(C)C)c(=O)c23)C1 (stereo not given),.,.,-2%,.,.,.
CCOC(=O)CC(=O)Nc1ncnc2c1C(c1ccccc1)c1c(ccc3ccccc13)O2 (stereo not given),-7%,9%,.,-8%,?,12%
Cc1ccc(CNC(=O)c2cc(=O)c3cc(C)cc(C)c3o2)cc1,.,.,-18%,.,.,.
CCOc1ccc(-c2nc3c(c(SCC(=O)N4CCCCC4)n2)Cc2cccc(OC)c2O3)cc1,.,.,-5%,.,.,.
Cc1ccc(-c2cc(C(=O)NCc3ccccc3)c3c(-c4ccc(C)cc4)[nH]nc3n2)cc1,.,.,-17%,.,.,.
CCCN1C(=O)c2cccc3c(N4CCCCC4)ccc(c23)C1=O,8%,100µM*,-21%,4%,34%,?
O=C1N=c2ccccc2=C1c1sc(Nc2ccc(O)cc2)nc1O,45µM*,1%,-18%,?,-27%,-4%
CCCCNC(=O)C1CCN(c2nc3ccc(C)cc3[nH]2)CC1,.,.,2%,.,.,.
CCCCOC(=O)c1ccc(NC(=O)c2cc(-c3ccccc3)on2)cc1,.,.,-25%,.,.,.
O=C(N/N=C/c1c(O)n(-c2ccccc2Cl)c(=O)c2ccccc12)C1COc2ccccc2O1 (stereo not given),10µM*,-5%,-25%,0%,14%,14%
COc1cc(C(c2c(C(=O)O)[nH]c3ccccc23)c2c(C(=O)O)[nH]c3ccccc23)ccc1OCc1ccccc1,40µM*,-4%,?,-28%,-26%,1%
O=S(=O)(Nc1ccccc1-c1ccccc1)c1ccccc1,-19%,17%,?,.,50µM*,12%
C#CCOCCOCCOCCNc1nc(N2CCN(C(=O)CCCCCCCCCCNC(=O)[C@H]([C@@H](C)CC)n3cc(CCCCCN)nn3)CC2)nc(N2CCN(C(=O)CCCCCCCCCCNC(=O)[C@@H]([C@H](C)CC)n3cc(CCCCCN)nn3)CC2)n1,.,.,.,5µM*,.,.
Cc1c(C(=O)Nc2ccc(C(C)C)cc2)sc2nc[nH]c(=O)c12,.,.,-10%,.,.,.

# Screening data: PubChem BioAssay, National Center for Advancing Translational Sciences (NCATS)
